Assay outcomes from PubChem.
Rows were chosen to be rich in hits. Some 10% of all compounds tested hit in one or more screens of this group.
Gal4-VP16 FLuc = counter-screen for ROR gamma inhibitors: Gal4-VP16 reporter. Drosophila S2 Gal4-VP16 UAS-luciferase, luminescence, 20 h. Potency, µM (top dose mostly 53.6 µM), for inactives: at the top dose activity, negative = inhibition, most hits filed as inhibitors. 3.5% of 310,000 active;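 also: Gal4-VP16 expression switched on by copper sulfate through the metallothionein promoter; % is scaled to controls: 0 for no effect and ±100 for the full control effect; nearly all actives have a fitted effect of over 50% in size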
SW480 rerep = induces DNA re-replication in SW480 colon adenocarcinoma cells; 1.8% of 340,000 active; SW480 DNA re-replication, Hoechst DNA content imaging, 48 h; Potency, µM (series often up to 46.1 µM), without a hit: at the highest dose re-replication activation, most hits filed as activators; also: % of control where 0% means no effect; nearly all actives have a fitted effect of over 55% in size
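Image-based read-out: total Hoechst fluorescence of nuclei (405 nm excitation, 500-530 nm emission), with hits raising the fraction of high-intensity nuclei. SW480 colon cells incubated 48 hr with compounds at 37 C.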
MCF10A rereplic = inducers of DNA re-replication in MCF 10A breast cells. MCF 10A DNA re-replication, Hoechst nuclear intensity, 48 h. Potency, µM (series often up to 46.1 µM), inactives show at the top dose activity, positive = re-replication, actives largely listed as activators. 2.9% of 350,000 active. AID 624296; also: % of control where 0% means no effect; nearly all actives have a fitted effect of over 50% in size
KB-V1 MDR tox = kills drug-selected multidrug resistant KB-V1 cells; KB-V1 MDR cells viability, CellTiter-Glo, 72 h; Potency, µM (doses to about 46.1 µM), usual class: cytotoxic; 3.4% of 400,000 active; AID 1347076; also: % is scaled to controls: 0 for no effect and ±100 for the full control effect; nearly all actives have a fitted effect of over 60% in size
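Compound-treated KB-V1 multidrug-resistant cells, 72 h, 37 degrees C; viability by CellTiter-Glo. Fitted qHTS curves give the values.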
RORgamma inh = ROR gamma (mouse) transcription inhibition; P51450; Drosophila S2 Gal4-RORgamma UAS-luciferase reporter, 20 h; Potency, µM (titrated, usually from 53.6 µM), inactives show at the highest dose activity change, negative = inhibition, hits mostly inhibitors; 5.4% of 310,000 active; AID 2551; also: % is scaled to controls: 0 for no effect and ±100 for the full control effect; nearly all actives have a fitted effect of over 60% in size
Target sequence (P51450 whole entry, looked up, the tested form may be a part): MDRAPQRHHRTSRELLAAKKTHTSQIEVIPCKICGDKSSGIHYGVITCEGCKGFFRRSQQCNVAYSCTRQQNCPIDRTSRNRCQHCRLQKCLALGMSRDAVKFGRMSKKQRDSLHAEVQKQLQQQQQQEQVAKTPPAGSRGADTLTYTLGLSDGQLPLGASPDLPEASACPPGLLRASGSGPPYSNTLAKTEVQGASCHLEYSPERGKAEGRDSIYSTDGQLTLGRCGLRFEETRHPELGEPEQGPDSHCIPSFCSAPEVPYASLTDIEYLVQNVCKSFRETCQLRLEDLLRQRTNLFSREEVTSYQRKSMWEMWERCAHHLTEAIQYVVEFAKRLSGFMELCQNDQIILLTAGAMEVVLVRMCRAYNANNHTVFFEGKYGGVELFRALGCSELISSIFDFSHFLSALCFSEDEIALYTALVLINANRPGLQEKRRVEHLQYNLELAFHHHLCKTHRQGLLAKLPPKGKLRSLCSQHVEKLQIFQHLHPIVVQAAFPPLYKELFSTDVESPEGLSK
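Read-out: Photinus luciferase luminescence; inhibitors lower reporter signal. Insect Schneider cells with Gal4-ROR gamma fusion under metallothionein promoter, UAS reporter; 700 uM final copper sulfate induction, 20 hr, ambient temperature.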
KB-3-1 tox = kills parental KB-3-1 adenocarcinoma cells | KB-3-1 viability, CellTiter-Glo ATP luminescence, 72 h | Potency, µM (top dose mostly 46.1 µM), most hits filed as cytotoxic | 1.4% of 400,000 active; also: % is scaled to controls: 0 for no effect and ±100 for the full control effect; nearly all actives have a fitted effect of over 60% in size
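Viability of parental KB-3-1 cells, measured by CellTiter-Glo luminescence, followed a 72 h incubation at 37 °C with pinned compounds in phenol-red-free DMEM containing 10% FBS.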
* hit, by the source's call; [ ] = remark or other dose. Calls follow the shape of the dose curve; as a rule, active = well fitted curve in the direction sought with a large enough effect; inconclusive = small, poorly fitted or top-dose-only effect, or another doubt; inactive = no such curve, though single readings can be large; an effect the other way counts as inactive or inconclusive. Potency is read from the fitted curve at half-maximal effect.

What do the screens show for `CN[C@@H](C)C(=O)NC[C@H]1O[C@@H](n2cnc3c(N)ncnc32)[C@H](O)[C@@H]1O`?
SW480 rerep: inconclusive; MCF10A rereplic: -1.0%; KB-V1 MDR tox: inactive; KB-3-1 tox: inactive

How did CCC1Oc2ccc(C)cc2N(CC(=O)NCc2ccc(F)cc2)C1=O (centres undefined) do in these assays?
KB-V1 MDR tox: inactive; KB-3-1 tox: inactive

How did Cc1cc(C)c(Cn2cnc3nc4c(cc3c2=O)CCCC4)c(C)c1 do in these assays?
KB-V1 MDR tox: inactive; KB-3-1 tox: inactive

How did Cc1ccc(C(=O)NNC(=O)C2CCN(c3nccc(C)n3)CC2)cc1 do in these assays?
Gal4-VP16 FLuc: -5.2%; SW480 rerep: -0.1%; MCF10A rereplic: 1.9%; KB-V1 MDR tox: inactive; RORgamma inh: 9.9%; KB-3-1 tox: inactive

What do the screens show for `Cc1ccc(OC(C)C(=O)OCC(=O)Nc2sccc2C(N)=O)cc1` (centres undefined)?
SW480 rerep: inconclusive; MCF10A rereplic: inconclusive; KB-V1 MDR tox: inactive; KB-3-1 tox: inactive

Results for CC1(C)O[C@H]2C[C@@H]3[C@H]4CCC5=CC(=O)C=C[C@]5(C)[C@@]4(F)[C@@H](O)C[C@]3(C)[C@]2(C(=O)CO)O1 ?
Gal4-VP16 FLuc: -17.2%; SW480 rerep: -1.6%; MCF10A rereplic: 6.6%; RORgamma inh: 11.0%

Results for CCCNC(=O)C1(C)CCCN(C(=O)c2cccc(C(F)(F)F)c2)C1 (centres undefined) ?
KB-V1 MDR tox: inactive; KB-3-1 tox: inactive

Results for CCNC(=S)NNC(=O)c1cc(CC(C)C)nc2ccccc12 ?
Gal4-VP16 FLuc: inconclusive; SW480 rerep: -3.2%; MCF10A rereplic: 27.5%; KB-V1 MDR tox: inactive; RORgamma inh: 0.398µM*; KB-3-1 tox: inactive

How did c1ccc2c(N3CCOCC3)c3c(nc2c1)CCC3 do in these assays?
Gal4-VP16 FLuc: -15.3%; SW480 rerep: -27.0%; MCF10A rereplic: 6.1%; KB-V1 MDR tox: inactive; RORgamma inh: -10.1%[1.91 µM]; KB-3-1 tox: inactive

Results for O=C(CNC(=O)c1ccccc1)N/N=C/c1cn[nH]c1-c1ccccc1 ?
Gal4-VP16 FLuc: inconclusive; SW480 rerep: -4.5%; MCF10A rereplic: -0.3%; KB-V1 MDR tox: inactive; RORgamma inh: -14.3%; KB-3-1 tox: inactive

How did Cn1c(=O)c(C(=O)COC(=O)c2cc(-c3ccco3)nc3ccccc23)c(N)n(CC2CC2)c1=O do in these assays?
Gal4-VP16 FLuc: 7.2%; SW480 rerep: 16.4µM*; MCF10A rereplic: 7.7%; RORgamma inh: inconclusive

What do the screens show for `COc1ccc(CCNC(=O)c2[nH]c(C)c(C(C)=O)c2C)cc1OC`?
Gal4-VP16 FLuc: 10.2%; SW480 rerep: -9.4%; MCF10A rereplic: 0.1%; KB-V1 MDR tox: inactive; RORgamma inh: inconclusive; KB-3-1 tox: inactive

How did Cc1ccc(/C=C/C(=O)NC2CCCCCCC2)o1 do in these assays?
Gal4-VP16 FLuc: 12.6µM*; SW480 rerep: 23.1µM*; MCF10A rereplic: inconclusive; KB-V1 MDR tox: inactive; RORgamma inh: -91.9%; KB-3-1 tox: inactive

How did CCOC(=O)N1CCN(Cc2ccc3c(c2)OCO3)CC1 do in these assays?
Gal4-VP16 FLuc: 0.6%; SW480 rerep: -0.7%; MCF10A rereplic: inconclusive; KB-V1 MDR tox: inactive; RORgamma inh: 3.0%; KB-3-1 tox: inactive

How did Cc1ccc(C(F)(F)F)cc1NC(N)=S do in these assays?
Gal4-VP16 FLuc: -4.3%; SW480 rerep: 0.1%; MCF10A rereplic: inconclusive; KB-V1 MDR tox: inactive; RORgamma inh: -31.9%; KB-3-1 tox: inactive

Results for N#C/C(=C\c1ccc(O)c([N+](=O)[O-])c1)C(=O)NCc1ccccc1 ?
Gal4-VP16 FLuc: -7.1%; SW480 rerep: 1.9%; MCF10A rereplic: inconclusive; KB-V1 MDR tox: inactive; RORgamma inh: 28.2%; KB-3-1 tox: inconclusive

How did CCCC(=O)Nc1cccc(NC(=O)CN2CCN(c3ccccc3OC)CC2)c1 do in these assays?
Gal4-VP16 FLuc: -1.8%; SW480 rerep: inconclusive; MCF10A rereplic: -3.6%; KB-V1 MDR tox: 2.59µM*; RORgamma inh: 12.3%; KB-3-1 tox: inactive

What do the screens show for `CCOc1cc2[nH]c(=O)n(CCC(=O)N3CCN(c4cccc(Cl)c4)CC3)c(=O)c2cc1OCC`?
KB-V1 MDR tox: inactive; KB-3-1 tox: inactive

What do the screens show for `COc1ccc(C(=O)/C=C/c2ccc(N(C)C)cc2)c(OC)c1`?
Gal4-VP16 FLuc: -6.3%; SW480 rerep: inconclusive; MCF10A rereplic: 16.4µM*; KB-V1 MDR tox: inconclusive; RORgamma inh: -0.6%; KB-3-1 tox: inconclusive

Results for CCCN(c1c(C)n(C)n(-c2ccccc2)c1=O)S(=O)(=O)c1ccc(C)cc1 ?
KB-V1 MDR tox: inactive; KB-3-1 tox: inactive

How did Cc1ccccc1NC(=O)/C(C#N)=C/c1ccc(-c2ccc(Cl)c(C(=O)O)c2)o1 do in these assays?
Gal4-VP16 FLuc: 17.8µM*; SW480 rerep: 4.4%; MCF10A rereplic: 6.8%; KB-V1 MDR tox: inactive; RORgamma inh: -32.9%; KB-3-1 tox: inactive

Results for Cc1ccc(CN2CCC(CNC(=O)Nc3ccc(C)c(C)c3)C2)cc1 (centres undefined) ?
KB-V1 MDR tox: inactive; KB-3-1 tox: inactive

How did Cc1ccc(C2C(C#N)=C(N)Oc3n[nH]c(-c4cccs4)c32)s1 (centres undefined) do in these assays?
Gal4-VP16 FLuc: -21.9%; SW480 rerep: -4.7%; MCF10A rereplic: -0.8%; KB-V1 MDR tox: inactive; RORgamma inh: 10µM*; KB-3-1 tox: inactive

What do the screens show for `COc1ccc(NC(=O)c2sccc2SCc2cccc(C(F)(F)F)c2)cc1`?
Gal4-VP16 FLuc: -4.0%[0.365 µM]; SW480 rerep: 6.4%; MCF10A rereplic: -1.3%; KB-V1 MDR tox: 16.4µM*; RORgamma inh: inconclusive; KB-3-1 tox: inactive

How did O=C(Nc1ccc(NC(=O)C2CC2)nc1)c1ccccn1 do in these assays?
Gal4-VP16 FLuc: 7.08µM*; SW480 rerep: -2.2%; MCF10A rereplic: -2.6%; KB-V1 MDR tox: inactive; RORgamma inh: -43.6%; KB-3-1 tox: inactive

What do the screens show for `Cc1ccc(Cc2cnc(NC(=O)c3ccc4c(c3)CC(c3ccccc3)OC4=O)s2)cc1` (centres undefined)?
KB-V1 MDR tox: inactive; KB-3-1 tox: inactive

Results for Cc1cc2ccccc2c[n+]1CC(=O)c1ccc(F)cc1 ?
KB-V1 MDR tox: inactive; KB-3-1 tox: inactive

How did Cc1ccc(/C=N/NC(=O)c2nnn(-c3nonc3N)c2-c2ccc3c(c2)OCO3)s1 do in these assays?
Gal4-VP16 FLuc: 7.94µM*; SW480 rerep: 2.5%; MCF10A rereplic: 2.0%; KB-V1 MDR tox: inconclusive; RORgamma inh: 7.08µM*; KB-3-1 tox: inactive

What do the screens show for `Cc1ccc(C(=O)Oc2ccc(Cl)c3cccnc23)cc1[N+](=O)[O-]`?
Gal4-VP16 FLuc: 3.55µM*; SW480 rerep: inconclusive; MCF10A rereplic: inconclusive; KB-V1 MDR tox: inactive; RORgamma inh: 1.58µM*; KB-3-1 tox: inconclusive

Results for COc1ccccc1NC(=O)c1ccccc1Oc1ccccc1 ?
Gal4-VP16 FLuc: 2.1%; SW480 rerep: -8.0%; MCF10A rereplic: 16.4%; KB-V1 MDR tox: inactive; RORgamma inh: 5.4%; KB-3-1 tox: inactive
